Screens from PubChem BioAssay.
Shown are actives, neighbours in structure and some others; about 4.6% of the full set was active somewhere.
D1 ag: agonists of human D1 dopamine receptor; P21728; HEK293 T-REx D1 cells, calcium flux, agonist mode; activation, % at 2 µM; hit rate 1% among 360,000; also: 0% is about no effect
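Agonism was scored from calcium flux recorded over 180 s (1 read/s) after pintool compound addition, following a 10-cycle baseline. Cells were inducible force-coupled HEK293 TREx D1, plated overnight at 30 C and loaded with no-wash calcium dye.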
D1 antagonist: antagonists of human D1 dopamine receptor | activity change, negative = inhibition, % at 10 µM | hit rate 3.2% among 360,000 | HEK293 TREx D1 cells, calcium flux, dopamine EC80; active compounds read low | P21728; in the data active = activity change below about -30%; also: % is scaled to controls: 0 for no effect and ±100 for the full control effect
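Antagonism measured as reduced calcium response to an EC80 dopamine addition following 180 s compound pre-read; cells were inducible HEK293 Trex D1 plated overnight at 30 C, read kinetically at 1 cycle/sec.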
D1 potentiator: potentiators of human D1 dopamine receptor; P21728; HEK293 TREx D1 cells, calcium flux, dopamine EC20 potentiation; potentiation, % at 10 µM; hit rate 0.036% among 360,000; AID 504651; in the data active = potentiation above about 30%; also: 0% is about no effect
TRHR PAM: TRH receptor (human) allosteric enhancement; P34981; enhancement, % at 2 µM; TRHR cells, fluo-8 calcium fluorescence, EC20 TRH enhancement; AID 493056; hit rate 0.66% among 360,000; in the data active = enhancement above about 30%; also: 0% is about no effect
Target sequence (P34981 whole entry, looked up): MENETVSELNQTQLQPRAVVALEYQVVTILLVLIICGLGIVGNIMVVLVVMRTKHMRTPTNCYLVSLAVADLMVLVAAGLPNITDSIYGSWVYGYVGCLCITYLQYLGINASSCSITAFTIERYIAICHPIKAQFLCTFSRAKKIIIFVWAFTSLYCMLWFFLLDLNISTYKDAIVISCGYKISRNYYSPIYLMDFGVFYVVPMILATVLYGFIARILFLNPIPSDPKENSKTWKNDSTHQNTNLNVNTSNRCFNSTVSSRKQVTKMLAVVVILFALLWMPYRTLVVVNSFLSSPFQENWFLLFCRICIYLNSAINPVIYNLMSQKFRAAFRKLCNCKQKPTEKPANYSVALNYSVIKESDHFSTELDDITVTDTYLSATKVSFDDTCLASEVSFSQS
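TRHR-expressing cells loaded with fluo-8 calcium dye were read kinetically (ex 480/em 530) during compound addition, then stimulated with an EC20 of TRH (10 nM final). Enhancement of the Gq-mediated intracellular calcium response was scored.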
TRHR agonist: activates the human TRH receptor. P34981. TRHR cells, calcium flux fluo-8, FDSS agonist mode. activation, % at 2 µM. hit rate 0.18% among 360,000; also: 0% is about no effect
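Fluo-8-loaded TRHR cells; 10 s baseline, compound added, kinetic Ca2+ fluorescence read 1/s, agonist mode.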
Starred values were filed as active, the others as inactive; / = not tested or not shown; ! = a repeat was not active. Rule as the data show it, unless noted: active = activation above about 30%; inactive = the rest.

SMILES	D1 ag	D1 antagonist	D1 potentiator	TRHR PAM	TRHR agonist
CC1Cn2cc(C(=O)Nc3cccc(C(F)(F)F)c3)c(=O)c3c(Cl)ccc(c32)O1 (stereo not drawn)	-1	4	-2	2	0
O=C(COc1cccc(Cl)c1)NCC(c1cccs1)N1CCOCC1 (stereo not drawn)	1	-35*	-6	4	-1
CCCCNC(=O)c1onc(CSc2ccc(F)c(F)c2)c1C(=O)O	0	18	-1	-3	0
Cc1ccc(Cl)cc1N(C)C(=O)c1cc2ccc3cccnc3c2[nH]1	9	-1	11	6	-2
COC(=O)c1ccc(OC(=O)CN2C(=O)c3ccccc3C2=O)cc1	6	-34*	-3	-2	1
O=C(NCc1ccccc1)c1nc2ccccc2s1	3	-39*	-4	2	0
CCOC(=O)c1cn(-c2ccc([N+](=O)[O-])cc2)c2cc(Cl)c([N+](=O)[O-])cc2c1=O	2	-42*	-4	0	0
COc1ccccc1CNC(=O)c1ccc(C)s1	-1	-46*	-5	-1	-2
S=c1[nH]ncn1/N=C/c1ccccc1	3	-30*	-6	-16	0
COc1ccc(-c2nn(CCC(=O)O)cc2/C=C2\SC(N)=NC2=O)cc1OC	1	0	-4	-3	0
CCCCn1c(-c2nonc2N)nc2ccccc21	8	-14	-7	-10	-1
CCOC(=O)c1ccc(NC(=O)COc2ccccc2CNC2CCCC2)cc1	25	-36*	-7	2	2
COc1ccc(C(=O)N2CCC(C(=O)NCc3ccccn3)CC2)cc1	4	-31*	-12	6	0
COc1ccccc1NC(=O)CSc1nc2ccccc2cc1Cc1ccccc1	6	-33*	-3	-8	0
COc1cccc(NC(=O)Nc2cc(Cl)ccc2C)c1	9	-34*	-9	9	2
O=[N+]([O-])c1cccc(NC(=S)NCc2ccncc2)c1	7	-40*	-4	2	-1
CN(C)c1oc(/C=C/c2ccc(F)cc2)nc1C#N	-1	-17	0	-5	-2
CN1CCN(C(=O)/C=C/c2ccc([N+](=O)[O-])o2)CC1	0	-32*	-3	-4	1
COc1ccc(CNC(=O)Cn2nc(N3CCN(c4ccccc4)CC3)ccc2=O)c(OC)c1	1	32	0	-3	-1
Cc1cc(N2CCN(c3ccccc3)CC2)nc(NCc2ccccc2)n1	8	-50*	-4	2	1
Cc1ccc(-c2cn3cccnc3n2)cc1NC(=O)Cc1ccccc1	1	-73*	0	4	1
CCOc1ccccc1CNC(=O)C1CCN(c2nc3ccccc3nc2C(F)(F)F)CC1	1	-14	-1	8	0
COc1ccc(CNCc2cc(Cl)ccc2O)cc1	38*	1	2	2	1
Cc1c(Cl)cccc1Nc1nc(N)nc(CSc2nc3ccccc3s2)n1	4	-44*!	-2	0	1
CC(=O)c1cccc(NC(=O)N2CCN(S(C)(=O)=O)CC2)c1	2	-5	-5	34*	0
SMILES	D1 ag	D1 antagonist	D1 potentiator	TRHR PAM	TRHR agonist
Cc1cc(C)cc(-n2c(SCC(=O)Nc3nnc(C)s3)nc3c([nH]c4ccccc43)c2=O)c1	-1	12	-4	-4	-1
CC1CCN(S(=O)(=O)c2cc(C(=O)Nc3ccc(Br)cc3F)n(C)c2)CC1	8	-35*	-3	0	0
CCc1nnc(NC(=O)CSc2nc3c([nH]c4ccccc43)c(=O)n2-c2ccc(Cl)cc2)s1	1	-12	-6	-3	0
Cc1ccc(C)c(NC(=O)CCc2ccc(C)o2)c1	2	-1	-5	-13	0
Cc1ccc(OCCn2cc(C=O)c3ccccc32)cc1	7	-34*	-4	0	0
CCCNc1nc(Nc2ccc(C)cc2)nc(N2CCCC2)n1	5	-35*	-23	20	1
COCCN(C(=O)C1CCCO1)c1c(N)n(CC(C)C)c(=O)[nH]c1=O (stereo not drawn)	0	-13	/	-1	0
CC(C)(C)c1cc(C(F)(F)F)nc(SCCCNC(=O)c2ccco2)n1	19	-38*	-3	14	0
COc1ccc(S(=O)(=O)c2nnn(-c3cccc(OC)c3)c2N)cc1	30	1	-2	-1	2
CCOC(=O)c1ccc(NC(=O)CSc2cn(CC(=O)N3CCCC3)c3ccccc23)cc1	1	2	-2	2	0
CC(=O)c1ccc(Nc2c3c(c(C#N)c4nc5ccccc5n24)CCC3)cc1	5	0	-2	10	10
Cc1ccccc1-c1nc(CS(=O)(=O)CC(=O)N2CCOCC2)c(C)o1	7	3	-3	10	0
COCCNC(=O)/C(C#N)=c1\s/c(=C\c2ccccc2OC(F)F)c(=O)n1Cc1ccccc1	-1	-7	-2	-13	103*
O=c1[nH]c2ccccc2nc1/C=C(\O)c1cccs1	279*	-6	5	6	115*
Cc1cccc(-c2nc3cc(NC(=O)COc4ccccc4F)ccc3o2)c1	26	13	-1	-1	-1
CCC(=O)OCC(=O)c1c(N)n(Cc2ccccc2)c(=O)n(C)c1=O	5	9	1	4	0
NC(=O)COc1cccc2cccnc12	0	-79*	-10	-23	0
COc1ccc(OCC(=O)NC2CC(=O)N(c3ccc4c(c3)OCCO4)C2)cc1 (stereo not drawn)	-3	/	0	29	0
Cc1cc2c(s1)c1cnn(Cc3ccc(C)c(F)c3)c(=O)c1n2C	2	-27	4	7	0
COc1cc(NC(=S)N2CCN(C/C=C/c3ccccc3)CC2)cc(OC)c1	3	-3	2	-2	0
S=C(NCc1ccccc1Cl)Nc1ccccc1Cl	8	-21	-12	-1	0
CC(NC(=O)c1nn(C)c2c1CSc1ccccc1-2)c1ccccc1 (stereo not drawn)	2	4	2	1	0
CCOc1ccc([N+](=O)[O-])c(N)c1	1	-33*	-5	0	1
CC(=Nc1ccc(C)cc1C)c1sc2ccccc2c1O	21	-12	-6	0	5
CCc1ccc(NCc2cc3cc4c(cc3n(CC(=O)Nc3ccc(F)cc3)c2=O)OCCO4)cc1	9	-9	-2	5	9
